About 13,000 (27%) of roughly 48,000 compounds showed an effect of 50% or more. The list shows a part of the results.
system: Wolbachia pipientis; test: Anti-Wolbachia Cell-Based Screen; assay type: functional; design: scale not given: in the data most compounds retested in dose-response had high values; settings: 5 µM

| Compound | Percent Effect [%] |
| --- | --- |
| Cc1cncc(C(=O)N(c2ccc(F)cn2)C2CCOCC2)c1 | -4.438 |
| COCCn1ccc2ccc(NC(=O)NCc3noc(C)n3)cc21 | -17.56 |
| Cc1nc(C(NC(=O)C2CCCC2)c2ccccc2F)no1 (configuration not stated) | -17.79 |
| Cc1ccc(F)c(NS(=O)(=O)c2cc3c(c(C(=O)O)c2)OCCO3)c1 | 118.3 |
| Cc1ccc(N2CC[C@H]3CN(C(=O)c4ccn(C)n4)C[C@H]3C2)nn1.O=C(O)C(F)(F)F | -19.75 |
| O=C(NC[C@H]1OC[C@@H](NC2CCOCC2)[C@@H]1O)Nc1ccccc1 | 14.81 |
| CN(C)C(=O)C1CCCN1c1ccnc2ccsc12 (configuration not stated) | -11.69 |
| O=C(NC1CC1)c1cc(NC(=O)N2CCCC2)ccc1Cl | -51.77 |
| COCC(=O)NCc1cc(=O)n2c(n1)CN(CC1CC1)CCC2.O=C(O)C(F)(F)F | 83.83 |
| CNS(=O)(=O)c1cc(C(=O)N(C)Cc2sccc2C)c(C)o1 | -10.4 |
| Cc1ccc([C@@H]2CN(S(=O)(=O)c3cc(C)ccc3F)C[C@H]2N(C)C)cc1 | -17.89 |
| O=C(CO)N1CCCC(N2CCN(c3ccccc3F)CC2)C1 (configuration not stated) | 13.62 |
| CC(=O)NCCC1CCN(c2nc(C(C)(C)C)nc3c2cnn3C)CC1 | -2.953 |
| CS(=O)(=O)NC[C@H]1Cn2c(-c3ccc4c(c3)OCCO4)cnc2CO1 | -15.67 |
| Cc1ccc(-c2nc(CNCC3CN(C)CCO3)co2)c(C)c1 (configuration not stated) | 99.3 |
| O=C(NCCN1CCCCC1)c1ccn(-c2ccccc2)n1 | 106.8 |
| CSCC[C@H](N)c1nnc(SCc2cc(C)ccc2C)o1.Cl | 100.9 |
| Cn1c(=O)oc2ccc(Nc3ncc(C#N)cc3Cl)cc21 | -1.266 |
| Cc1nc2c(c(NCCc3nc4c(s3)CCCC4)n1)CCNCC2 | 7.698 |
| CCN(CC)Cc1cc(=O)n2c(n1)CN(C(=O)c1ccnnc1)CCC2.O=C(O)C(F)(F)F | 96.84 |
| Cc1ccccc1N1CCCN(C(=O)CC2CN(C(C)C)CCO2)CC1 (configuration not stated) | 116.5 |
| O=C(NCCc1ccccc1)N1CCC(C2OCCO2)CC1 | 12.73 |
| CCn1c(CC2CCN(C(=O)C3COCCO3)CC2)nn(C)c1=O (configuration not stated) | -4.106 |

| Compound | Percent Effect [%] |
| --- | --- |
| Cc1ccoc1C(=O)N1CC(C(=O)N2CCOCC2)C2(CCOCC2)C1 (configuration not stated) | -39.43 |
| CCc1ccsc1C(=O)N1CCN(CCN2C(=O)CCC2=O)CC1 | 117.8 |
| Cc1cnc(C(=O)N2CCc3ncnc(C)c3CC2)cn1 | -11.83 |
| CC(NC(=O)N1CCN(c2ncccn2)CC1)c1ccc(C#N)cc1 (configuration not stated) | -9.134 |
| Fc1ccc(CN2CCC(c3nccnc3-n3ccnc3)CC2)cc1 | -7.393 |
| COc1ccc(-c2ccncc2)cc1CNC1CCCC1 | -7.134 |
| CCS(=O)(=O)NCCNCc1cc(F)ccc1Br | 5.201 |
| CC(C)O[C@@H]1CC[C@H]2[C@H]1OCCN2C(=O)c1nn(C)c2ccccc12 | 112.4 |
| Cc1nc(CCNC(=O)C2CCN(C(C)C)CC2)sc1Cl | 3.943 |
| CN1CCOC(CNCc2coc(-c3ccccc3)n2)C1 (configuration not stated) | -3.46 |
| CCN(CC)S(=O)(=O)c1ccc2c(c1)N(Cc1ccccn1)C(=O)CS2 | 124.5 |
| COc1ccc(C2=C(C)C(N3CCc4ccccc4C3)=NS2(=O)=O)cc1 | -1.571 |
| COC(=O)CCC(=O)N1CCc2[nH]nc(-c3ccc(F)c(F)c3)c2C1 | 3.026 |
| CCN(CC)CC[C@H]1CN(C(=O)C(C)(C)C)CC[C@H]1CC(=O)O | -8.739 |
| COc1ccc(C2(NCc3noc(C4CC4)n3)CCOCC2)cc1 | -5.013 |
| Cc1cc(NC(=O)N2CCN(c3nc(C)c(C)s3)CC2)no1 | -7.587 |
| Cn1ccnc1CN1CCN(Cc2ccncc2)[C@@H]2CS(=O)(=O)C[C@@H]21 | 120.1 |
| CCN(C)C(=O)CCC(=O)c1cccs1 | 14.3 |
| CN(CC1CN(Cc2cn3ccsc3n2)CCO1)c1cccnn1 (configuration not stated) | 13.06 |
| Cc1nc(CSc2ccc(C(F)(F)F)cn2)no1 | -11.09 |
| COc1cc(C(C)=O)ccc1OCC(=O)N(C)Cc1cnn(C)c1 | -3.043 |
| O=C(NC1CC1)N1CCC2(CC1)C(=O)NCCN2Cc1ccccc1.O=C(O)C(F)(F)F | -18.73 |
| COc1ccc(-c2noc([C@@H](C)NC(=O)NC(C)(C)C)c2C(=O)O)cc1 | -18.05 |

| Compound | Percent Effect [%] |
| --- | --- |
| COc1ccc2c(c1)CCCN(C(C)C(=O)NC(N)=O)C2 (configuration not stated) | -1.078 |
| Cc1ccc(C(=O)N2CCCC(NC(=O)C(C)C)C2)c(O)c1 (configuration not stated) | 9.198 |
| COCCN1C(=O)CC[C@]12CC[C@@H](NCc1ccc(OC)cc1)CC2 | -14.96 |
| O=C(c1n[nH]c2c1CCC2)N1CCCC1c1nc(-c2ccccn2)no1 (configuration not stated) | 14.67 |
| CC(C)CC(=O)N1CC(=O)c2sc(NCCc3ccccc3)nc2C1 | 112.3 |
| COc1cccc(OC)c1C(=O)N1CCN(c2ccccc2F)CC1 | -1.098 |
| CC(NC(=O)Cc1ccccc1F)C(=O)N1CCS(=O)(=O)CC1 (configuration not stated) | -3.92 |
| O=C(Nc1cc(C2CCOCC2)[nH]n1)c1cc[nH]n1 | -3.397 |
| Cc1ccc(N2CCCC(NCc3ccc(C)o3)C2)nn1 (configuration not stated) | 12.24 |
| CCOCCN1CCN(Cc2coc(-c3cccc(F)c3)n2)CC1 | 74.94 |
| COc1ncc(-c2ccc(NC(C)=O)cc2)c(OC)n1 | 97.6 |
| Cc1ncc(CNC(=O)Cc2cccs2)c(C2CCCN2C)n1 (configuration not stated) | 125.2 |
| CCCn1ccnc1SCCNS(=O)(=O)c1ccccc1 | 8.595 |
| Cc1cccc(-c2nc(C)nn2CC(=O)NC(C)C)c1 | 108.3 |
| O=C(Nc1ccc(-n2ccnc2)c(F)c1)C1CCN(C(=O)C2CC2)CC1 | -14.41 |
| Clc1ccc(CNc2ccc(Cl)cn2)cc1 | -12.24 |
| CC(C)(C#N)CCCS(=O)(=O)c1nccn1-c1cccc(F)c1 | -8.679 |
| COc1cc(Oc2ncccc2C(F)(F)F)ccc1CN1CCCC1 | 7.614 |
| CC(=O)N1CCC(c2nccnc2Oc2ccccc2)CC1 | -11.76 |
| CCC(C)(NCC(=O)OC)c1nc(C)cs1 (configuration not stated) | 4.251 |
| COc1ccc(CN(C)[C@@H]2CN(C(=O)c3cccn3C)C[C@H]2O)cc1 | 98.88 |
